Results filed as inconclusive are left out. The source made the active and inactive calls. The call rests on the fitted dose curve; in most records, active means well fitted curve in the direction sought with a large enough effect; inconclusive means small, poorly fitted or top-dose-only effect, or another doubt; inactive means no such curve, though single readings can be large; an effect the other way counts as inactive or inconclusive. Where a SMILES comes first, the peptide text is derived from it. The star is where a group is joined. Hexanoyl = CCCCCC(=O)*
Assays:
HACAT = experiment: qHTS assay to identify novel small-molecules to repurpose for Merkel cell carcinoma treatment (AID 1296009); conditions: MCC and control cell lines, CellTiter-Glo viability, 72 h; at 44.8 µM (top of the series) unless noted; further: nearly all actives have a fitted effect of over 60% in size
In short: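 Cell viability measured by CellTiter-Glo following 72 hr compound treatment at 37 degree celsius, with NPC and MIPE libraries tested in 8- and 11-point concentration series.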

C33A = experiment: Primary qHTS to identify gynecologic anti-cancer compounds using libraries of approved drugs and bioactive compounds (AID 1345084); conditions: Gynecologic cancer cell panel viability, ATPlite luminescence, 48 h; series mostly up to 57.5 µM; further: on the % scale 0 is the no-effect control and ±100 the full control effect; nearly all actives have a fitted effect of over 55% in size
In short: (§1)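 Cytotoxicity screen measuring ATP content by luciferase luminescence. Each compound is applied at five concentrations for 48 h at 37 C with 5% CO2.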

CAOV3 = experiment: as above; conditions: Gynecologic cancer cell panel viability, ATPlite luminescence, 48 h; series mostly up to 57.5 µM
In short: as §1

CASKI = experiment: as above; conditions: Gynecologic cancer cell panel viability, ATPlite luminescence, 48 h; series mostly up to 57.5 µM
In short: as §1

Es-2 = experiment: as above; conditions: Gynecologic cancer cell panel viability, ATPlite luminescence, 48 h; series mostly up to 57.5 µM
In short: as §1

HeLa = experiment: as above; conditions: Gynecologic cancer cell panel viability, ATPlite luminescence, 48 h; series mostly up to 57.5 µM
In short: as §1

Hek293T = experiment: as above; conditions: Gynecologic cancer cell panel viability, ATPlite luminescence, 48 h, control line for the selectivity index; series mostly up to 57.5 µM
In short: as §1

JEG-3 = experiment: as above; conditions: Gynecologic cancer cell panel viability, ATPlite luminescence, 48 h; series mostly up to 57.5 µM
In short: as §1

O=C(OC[C@H]1O[C@H](O[C@]2(CO)O[C@H](CO)[C@@H](O)[C@@H]2O)[C@H](O)[C@@H](O)[C@@H]1O)c1ccc(O)cc1
inactive: outcome (HACAT) inactive [at 17.4 µM] | Potency (C33A) | Potency (CAOV3) | outcome (CASKI) | Potency (Es-2) | Potency (HeLa) | Potency (Hek293T) | Potency (JEG-3)

CC1C2=CC(=O)OC2(O)CC2C1C(OC(=O)c1ccccc1)C(OC(=O)c1ccccc1)C1(O)C2(C)CCC(O)C1(C)C(=O)O (stereo unspecified)
inactive: outcome (HACAT) inactive [at 17.4 µM] | Potency (C33A) | Potency (CAOV3) | outcome (CASKI) | Potency (Es-2) | Potency (HeLa) | Potency (Hek293T) | Potency (JEG-3)

CCCCCC(=O)N1CCC[C@H]1C(=O)N[C@@H](Cc1ccc(O)cc1)C(=O)OC (Hexanoyl-Pro-Tyr-OMe)
inactive: outcome (HACAT) | Potency (C33A) | Potency (CAOV3) | outcome (CASKI) | Potency (Es-2) | Potency (HeLa) | Potency (Hek293T) | Potency (JEG-3)

CC(C)=CC[C@H]1O[C@]2(O)C([C@H]3CCC4[C@@]5(C)CC[C@H](O[C@@H]6O[C@H](CO)[C@H](O)[C@H](O[C@@H]7O[C@H](CO)[C@@H](O)[C@H](O)[C@H]7O)[C@H]6O[C@@H]6O[C@@H](C)[C@H](O)[C@@H](O)[C@H]6O)C(C)(C)C5CC[C@@]4(C)[C@]3(C)[C@H]2O)[C@@]1(C)O (stereo partly specified)
inactive: outcome (HACAT) inactive [at 9.27 µM] | activity change, negative = cytotoxicity (C33A) 1.02% [at 11.6 µM] | activity change, negative = cytotoxicity (CAOV3) 7.68% [at 11.6 µM] | activity change, negative = cytotoxicity (CASKI) -0.575% [at 11.6 µM] | activity change, negative = cytotoxicity (Es-2) -1.48% [at 11.6 µM] | activity change, negative = cytotoxicity (HeLa) -4.09% [at 11.6 µM] | activity change, negative = cytotoxicity (Hek293T) 0.87% [at 11.6 µM] | activity change, negative = cytotoxicity (JEG-3) 13.4% [at 11.6 µM]

CC1=CC2=C(C)C(=O)[C@](C)(O)[C@H](O)C2=CO1
inactive: outcome (HACAT) | Potency (C33A) | Potency (CAOV3) | outcome (CASKI) | Potency (Es-2) | Potency (HeLa) | Potency (Hek293T) | Potency (JEG-3)

CC(=O)O[C@H]1C[C@@]2(C)[C@@H](CC[C@H]3[C@@]4(C)C=CC(=O)[C@@H](C)[C@@H]4[C@H](OC(C)=O)C(=O)[C@@]32C)/C1=C(\CCC=C(C)C)C(=O)O
inactive: outcome (HACAT) inactive [at 17.4 µM] | Potency (C33A) | Potency (CAOV3) | outcome (CASKI) | Potency (Es-2) | Potency (HeLa) | Potency (Hek293T) | Potency (JEG-3)

COC(=O)[C@]1(Cc2ccc(O)c(CC=C(C)C)c2)OC(=O)C(O)=C1c1ccc(O)cc1
inactive: outcome (HACAT) inactive [at 17.4 µM] | Potency (C33A) | Potency (CAOV3) | outcome (CASKI) | Potency (Es-2) | Potency (HeLa) | Potency (Hek293T) | Potency (JEG-3)

OC[C@H]1O[C@@H](O[C@H]2[C@H](O)[C@@H](CO)O[C@@H](OCc3ccccc3)[C@@H]2O[C@@H]2OC[C@](O)(CO)[C@H]2O)[C@H](O)[C@@H](O)[C@@H]1O
inactive: outcome (HACAT) inactive [at 17.4 µM] | Potency (C33A) | Potency (CAOV3) | outcome (CASKI) | Potency (Es-2) | Potency (HeLa) | Potency (Hek293T) | Potency (JEG-3)

COC(=O)C[C@H]1C(C)(C)[C@H](OC(=O)C(C)C)C2CC3=C4CC(=O)O[C@@H](c5ccoc5)[C@]4(C)CCC3[C@@]1(C)C2=O (stereo partly specified)
inactive: outcome (HACAT) inactive [at 17.4 µM] | Potency (C33A) | Potency (CAOV3) | outcome (CASKI) | Potency (Es-2) | Potency (HeLa) | Potency (Hek293T) | Potency (JEG-3)

CC(NC(=O)[C@H](Cc1ccccc1)NC(=O)OCc1ccccc1)C(=O)CF (stereo partly specified)
inactive: outcome (HACAT) | Potency (C33A) | Potency (CAOV3) | outcome (CASKI) | Potency (Es-2) | Potency (HeLa) | Potency (Hek293T) | Potency (JEG-3)

CCCC(=O)Nc1cccc(NC(=O)c2ccccc2Br)c1
inactive: outcome (HACAT) | Potency (C33A) | Potency (CAOV3) | outcome (CASKI) | Potency (Es-2) | Potency (HeLa) | Potency (Hek293T) | Potency (JEG-3)

O=C(/C=C/c1ccc(O)cc1)OC[C@@]1(O)C=C[C@@H]2C(C(=O)O)=CO[C@@H](O[C@@H]3O[C@H](CO)[C@@H](O)[C@H](O)[C@H]3O)[C@@H]21
inactive: outcome (HACAT) inactive [at 17.4 µM] | Potency (C33A) | Potency (CAOV3) | outcome (CASKI) | Potency (Es-2) | Potency (HeLa) | Potency (Hek293T) | Potency (JEG-3)

COc1ccc(S(=O)(=O)Nc2nc(-c3cccc([N+](=O)[O-])c3)cs2)cc1OC
inactive: outcome (HACAT) | Potency (C33A) | Potency (CAOV3) | outcome (CASKI) | Potency (Es-2) | Potency (HeLa) | Potency (Hek293T) | Potency (JEG-3)

C/C=C(/C)C(=O)OC1CC(C)(C)CC2C3=CCC4C5(C)CCC(OC6OC(C)C(OC7OC(C(=O)O)C(O)C(OC8OC(CO)C(O)C(O)C8OC8OC(CO)C(O)C(O)C8O)C7O)C(O)C6O)C(C)(C)C5CCC4(C)C3(C)C(OC(=O)/C=C/C=C/C=C/CCC)C(OC(C)=O)C12CO (stereo unspecified)
inactive: outcome (HACAT) inactive [at 9.27 µM] | activity change, negative = cytotoxicity (C33A) -5.83% [at 6.55 µM] | activity change, negative = cytotoxicity (CASKI) -6.51% [at 6.55 µM] | activity change, negative = cytotoxicity (Es-2) 13.9% [at 6.55 µM] | activity change, negative = cytotoxicity (HeLa) 0% [at 6.55 µM] | activity change, negative = cytotoxicity (Hek293T) -3.11% [at 6.55 µM] | activity change, negative = cytotoxicity (JEG-3) -5.73% [at 6.55 µM]

C=C(C)[C@H]1CC[C@]2(C(=O)O)CC[C@]3(C)C(CCC4[C@@]5(C)CCC(=O)C(C)(C)C5CC[C@]43C)C12 (stereo partly specified)
inactive: outcome (HACAT) inactive [at 17.4 µM] | Potency (C33A) | outcome (CASKI) | Potency (Es-2) | Potency (HeLa) | Potency (Hek293T) | Potency (JEG-3)

COc1c(C)c(OCC(O)C(C)(C)O)cc2c1CNC2=O (stereo unspecified)
inactive: outcome (HACAT) | Potency (C33A) | Potency (CAOV3) | outcome (CASKI) | Potency (Es-2) | Potency (HeLa) | Potency (Hek293T) | Potency (JEG-3)

From PubChem BioAssay (NCATS)
